# Experimental data taken from PubChem BioAssay (NCI).
# This is part of a sample that, as a whole, favours compounds with a hit. Of some 79,000 tested, about 15% had one in any assay. Unmarked numbers belong to inactive results. Active and inactive are the calls of the source. No stated cut-off is given here; in the data, active means growth inhibition above about 70%; inactive means the rest.
# How the values were obtained:
# [1] = NCI Yeast Anticancer Drug Screen. Data for the rad50 strain (AID 155);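 further: 0% = growth of vehicle-only cultures of the same strain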; details: S. cerevisiae rad50 strain growth inhibition, active compounds read high
# How it was run: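 Yeast carrying a defined DNA repair defect were exposed to test compounds, and growth was compared with vehicle-treated controls to give percent inhibition.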
# [2] = NCI Yeast Anticancer Drug Screen. Data for the mec2-1 strain (AID 157); details: S. cerevisiae mec2-1 strain, active compounds read high
# How it was run: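 Cells of the genetically defined mec2-1 yeast strain are incubated with test compound. Inhibition of growth is calculated against vehicle-treated controls.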
# [3] = NCI Yeast Anticancer Drug Screen. Data for the sgs1 mgt1 strain (AID 161);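 further: 0% = growth of cultures given vehicle only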; details: S. cerevisiae sgs1 mgt1 strain, active compounds read high
# How it was run: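 Mutant yeast exposed to compound; growth scored against vehicle-only wells.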
# [4] = NCI Yeast Anticancer Drug Screen. Data for the cln2 rad14 strain (AID 165);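 further: 0% = growth equal to vehicle treated cultures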; details: S. cerevisiae cln2 rad14 strain, active compounds read high
# How it was run: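 The screen exposed genetically defined yeast (cln2 rad14) to test compounds and scored growth inhibition relative to vehicle-treated controls.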
# [5] = NCI Yeast Anticancer Drug Screen. Data for the bub3 strain (AID 167); details: S. cerevisiae bub3 mutant strain, active compounds read high
# How it was run: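 Compounds were applied to a genetically altered yeast strain carrying a cell-cycle control defect. Growth inhibition was scored against vehicle-treated controls.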
# [6] = NCI Yeast Anticancer Drug Screen. Data for the mlh1 rad18 strain (AID 175); details: S. cerevisiae mlh1 rad18 strain growth inhibition, active compounds read high
# How it was run: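 Compound-treated yeast growth, normalised to vehicle controls. Strain bears defined DNA repair mutations.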
# [7] = at 5.0 µM (retest, dose inferred, filed as 0.5)
# [8] = at 50.0 µM (retest, dose inferred, filed as 5.0)
SMILES,"growth inhibition [1, 7]","growth inhibition [1, 8]",growth inhibition ([1]; at 50.0 µM),"growth inhibition [2, 7]","growth inhibition [2, 8]",growth inhibition ([2]; at 50.0 µM),"growth inhibition [3, 7]","growth inhibition [3, 8]",growth inhibition ([3]; at 50.0 µM),"growth inhibition [4, 7]","growth inhibition [4, 8]",growth inhibition ([4]; at 50.0 µM),"growth inhibition [5, 7]","growth inhibition [5, 8]",growth inhibition ([5]; at 50.0 µM),"growth inhibition [6, 7]","growth inhibition [6, 8]",growth inhibition ([6]; at 50.0 µM)
COC([CH2][Hg])CN1C(=O)c2cc(C)c(C)cc2C1=O (stereo not given),99% (active),99% (active),99.3% (active),100% (active),100% (active),99.7% (active),100% (active),100% (active),99.6% (active),99% (active),99% (active),98.3% (active),99% (active),99% (active),98.7% (active),99% (active),99% (active),99.3% (active)
CN(C)CCBr,86% (active),95% (active),38%,16%,92% (active),88.1% (active),61%,94% (active),92.9% (active),-1%,84% (active),64.2%,-10%,81% (active),55.6%,49%,95% (active),96.7% (active)
[Cl][Pt][Cl].c1ccc([AsH](CC[AsH](c2ccccc2)c2ccccc2)c2ccccc2)cc1,99% (active),99% (active),98.8% (active),99% (active),99% (active),99.4% (active),99% (active),99% (active),98.8% (active),98% (active),98% (active),98.6% (active),99% (active),99% (active),99.2% (active),99% (active),99% (active),99.2% (active)
CN=C(N)N/N=C(\C)c1ccc2sc3ccc(/C(C)=N/NC(N)=NC)cc3c2c1,49%,55%,74.7% (active),-4%,-2%,24.5%,23%,14%,13%,17%,7%,20.8%,24%,20%,-8.5%,14%,17%,30.2%
O=C1C(C(Nc2ccccc2)c2ccccc2)=C([O-])c2ccccc21.O=C1C(C(Nc2ccccc2)c2ccccc2)=C([O-])c2ccccc21.[Ni+2] (stereo not given),57%,81% (active),63.3%,33%,55%,71% (active),49%,80% (active),36.6%,46%,46%,55.8%,51%,84% (active),73.8% (active),39%,81% (active),63.1%
Cc1[cH-]c(=O)n(-c2ccccc2)n1.[Au+].[Au].c1ccc([PH+](c2ccccc2)c2ccccc2)cc1.c1ccc([PH+](c2ccccc2)c2ccccc2)cc1,27%,65%,88.8% (active),32%,96% (active),90.3% (active),33%,93% (active),91.5% (active),18%,65%,88.7% (active),19%,87% (active),89.4% (active),35%,79% (active),83% (active)
Cc1ccc([NH-])cc1C.Cc1ccc([NH-])cc1C.[Cl][Pt+2][Cl],4%,21%,34.2%,-1%,9%,19.8%,5%,58%,62.5%,-8%,12%,-32.4%,-8%,4%,10.8%,6%,49%,81.5% (active)
O=[N+]([O-])/C=C\c1ccccc1,65%,99% (active),92.8% (active),17%,99% (active),95.2% (active),20%,99% (active),91.8% (active),14%,99% (active),82.7% (active),39%,99% (active),97% (active),26%,99% (active),79% (active)
CCOc1ccc(CCNC)c2c1ccc1ccc(OC)c(O)c12,-1%,97% (active),97.3% (active),-5%,98% (active),99% (active),-3%,98% (active),98.1% (active),5%,98% (active),92.2% (active),-4%,98% (active),97.8% (active),6%,96% (active),98% (active)
O=C(O)C(O)(c1ccc(-c2ccccc2)cc1)c1ccc(-c2ccccc2)cc1,16%,91% (active),96.4% (active),13%,93% (active),97% (active),0%,95% (active),96.2% (active),5%,93% (active),95% (active),-12%,93% (active),96.9% (active),1%,96% (active),96.8% (active)
